What follows are targets tested with Nc1ncnc2c1ncn2[C@@H]1O[C@H](COP(=O)(O)OP(=O)(O)OP(=O)(O)O)[C@@H](O)[C@H]1O [adenosine 5'-triphosphate] (assay: log2 fold change of tryptic peptide abundance, ligand vs vehicle (limited proteolysis) (log2 ratio); higher = more trypsin-susceptible (destabilized)). Conditions: ligand concentration: 5 mM; sample: E. coli desalted lysate; replicate design: treated before aliquoting.
Method: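 HT-PELSA: desalted E. coli K-12 BW25113 lysate (with 12 mM MgCl2) incubated with 5 mM ATP (pH 7) or water for 30 min at 25 C, then a 4 min trypsin pulse at 22 C. Peptides were quantified by DIA-MS (4 replicates). Value is the peptide log2 fold change (treated/control); negative = stabilized. Scale: negative = ligand-stabilized region.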
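Further: lysate desalted by size exclusion to strip endogenous ATP, peptide intensities built from DIA-NN precursor signals, and peptides missing any value discarded before comparison.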

Sequence of UniProt P78067 (P78067 whole entry): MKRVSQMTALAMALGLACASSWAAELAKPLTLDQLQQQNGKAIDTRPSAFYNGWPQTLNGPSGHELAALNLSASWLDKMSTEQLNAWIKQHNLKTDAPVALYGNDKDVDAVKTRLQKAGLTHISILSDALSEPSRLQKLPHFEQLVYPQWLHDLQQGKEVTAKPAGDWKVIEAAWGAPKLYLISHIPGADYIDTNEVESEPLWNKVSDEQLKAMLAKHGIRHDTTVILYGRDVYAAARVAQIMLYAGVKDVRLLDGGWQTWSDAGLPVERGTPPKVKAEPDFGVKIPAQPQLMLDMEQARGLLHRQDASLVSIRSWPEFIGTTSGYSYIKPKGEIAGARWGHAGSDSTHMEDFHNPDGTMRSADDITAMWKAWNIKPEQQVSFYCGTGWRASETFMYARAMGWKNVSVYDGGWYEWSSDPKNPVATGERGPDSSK
Sequence of UniProt P07604 (P07604 whole entry): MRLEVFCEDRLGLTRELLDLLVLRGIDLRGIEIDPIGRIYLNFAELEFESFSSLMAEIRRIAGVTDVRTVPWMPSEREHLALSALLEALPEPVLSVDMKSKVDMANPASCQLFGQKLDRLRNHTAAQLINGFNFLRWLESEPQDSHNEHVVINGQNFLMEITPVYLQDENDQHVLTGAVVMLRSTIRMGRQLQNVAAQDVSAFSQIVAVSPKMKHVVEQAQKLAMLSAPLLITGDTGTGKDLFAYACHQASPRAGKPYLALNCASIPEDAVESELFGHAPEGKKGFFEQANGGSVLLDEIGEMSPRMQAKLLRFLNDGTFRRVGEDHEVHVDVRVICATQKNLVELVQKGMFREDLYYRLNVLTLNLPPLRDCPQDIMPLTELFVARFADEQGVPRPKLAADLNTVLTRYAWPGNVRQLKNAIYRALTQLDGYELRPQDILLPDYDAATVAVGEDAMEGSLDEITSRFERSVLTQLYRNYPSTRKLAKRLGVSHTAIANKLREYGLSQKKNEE
Sequence of UniProt P0A9L8 (P0A9L8 whole entry): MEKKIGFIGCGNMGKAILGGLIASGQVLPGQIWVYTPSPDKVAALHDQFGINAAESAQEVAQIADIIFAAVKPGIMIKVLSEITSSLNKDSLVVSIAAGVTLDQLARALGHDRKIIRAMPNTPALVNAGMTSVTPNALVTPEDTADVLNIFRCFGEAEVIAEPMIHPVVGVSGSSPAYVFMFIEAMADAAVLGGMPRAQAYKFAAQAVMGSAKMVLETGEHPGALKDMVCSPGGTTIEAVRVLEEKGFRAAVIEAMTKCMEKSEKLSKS
Sequence of UniProt P76543 (P76543 whole entry): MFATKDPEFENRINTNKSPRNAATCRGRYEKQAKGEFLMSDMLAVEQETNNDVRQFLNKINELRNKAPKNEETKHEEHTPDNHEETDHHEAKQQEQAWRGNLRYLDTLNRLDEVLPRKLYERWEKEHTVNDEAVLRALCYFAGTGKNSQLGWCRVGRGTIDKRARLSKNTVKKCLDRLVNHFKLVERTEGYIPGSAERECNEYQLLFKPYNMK
Sequence of UniProt P08401 (P08401 whole entry): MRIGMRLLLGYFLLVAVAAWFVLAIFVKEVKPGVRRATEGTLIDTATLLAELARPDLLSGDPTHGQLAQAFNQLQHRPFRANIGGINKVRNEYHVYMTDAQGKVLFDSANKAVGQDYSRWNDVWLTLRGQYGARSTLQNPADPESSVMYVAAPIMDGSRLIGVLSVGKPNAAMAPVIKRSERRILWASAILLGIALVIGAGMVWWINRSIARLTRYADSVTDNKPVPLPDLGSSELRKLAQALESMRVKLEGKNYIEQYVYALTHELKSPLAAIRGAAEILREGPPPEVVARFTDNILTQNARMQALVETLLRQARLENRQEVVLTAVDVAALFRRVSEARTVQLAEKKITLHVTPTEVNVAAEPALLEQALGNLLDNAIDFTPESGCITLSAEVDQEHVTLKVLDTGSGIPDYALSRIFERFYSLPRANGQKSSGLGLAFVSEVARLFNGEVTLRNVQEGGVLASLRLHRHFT
Sequence of UniProt P13857 (P13857 whole entry): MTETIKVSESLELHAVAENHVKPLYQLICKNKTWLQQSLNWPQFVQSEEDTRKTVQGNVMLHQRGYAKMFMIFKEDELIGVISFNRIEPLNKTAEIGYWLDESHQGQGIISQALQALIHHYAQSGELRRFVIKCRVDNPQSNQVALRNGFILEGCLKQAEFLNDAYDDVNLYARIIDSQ
Sequence of UniProt P06720 (P06720 whole entry): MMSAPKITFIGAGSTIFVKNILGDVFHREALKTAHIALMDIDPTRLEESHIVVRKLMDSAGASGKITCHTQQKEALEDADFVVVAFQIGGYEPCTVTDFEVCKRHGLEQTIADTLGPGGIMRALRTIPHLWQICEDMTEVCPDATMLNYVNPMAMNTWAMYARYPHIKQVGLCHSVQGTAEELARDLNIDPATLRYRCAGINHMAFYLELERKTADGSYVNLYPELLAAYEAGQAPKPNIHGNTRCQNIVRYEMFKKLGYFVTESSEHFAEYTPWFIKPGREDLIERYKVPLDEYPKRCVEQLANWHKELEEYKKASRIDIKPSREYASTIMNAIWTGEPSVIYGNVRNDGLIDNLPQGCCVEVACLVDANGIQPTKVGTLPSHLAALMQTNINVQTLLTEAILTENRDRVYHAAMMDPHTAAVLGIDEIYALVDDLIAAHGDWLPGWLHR
Sequence of UniProt P32125 (P32125 whole entry): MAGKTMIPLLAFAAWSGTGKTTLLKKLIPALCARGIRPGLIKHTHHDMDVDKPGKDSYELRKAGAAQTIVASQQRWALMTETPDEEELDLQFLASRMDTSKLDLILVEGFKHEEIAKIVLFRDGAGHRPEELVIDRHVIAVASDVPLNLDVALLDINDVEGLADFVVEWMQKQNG
Sequence of UniProt P77544 (P77544 whole entry): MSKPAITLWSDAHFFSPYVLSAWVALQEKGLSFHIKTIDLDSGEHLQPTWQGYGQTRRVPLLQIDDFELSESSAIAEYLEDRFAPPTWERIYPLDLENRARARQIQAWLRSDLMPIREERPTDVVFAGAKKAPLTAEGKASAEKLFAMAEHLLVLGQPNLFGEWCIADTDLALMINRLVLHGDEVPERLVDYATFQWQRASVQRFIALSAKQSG
Sequence of UniProt P08194 (P08194 whole entry): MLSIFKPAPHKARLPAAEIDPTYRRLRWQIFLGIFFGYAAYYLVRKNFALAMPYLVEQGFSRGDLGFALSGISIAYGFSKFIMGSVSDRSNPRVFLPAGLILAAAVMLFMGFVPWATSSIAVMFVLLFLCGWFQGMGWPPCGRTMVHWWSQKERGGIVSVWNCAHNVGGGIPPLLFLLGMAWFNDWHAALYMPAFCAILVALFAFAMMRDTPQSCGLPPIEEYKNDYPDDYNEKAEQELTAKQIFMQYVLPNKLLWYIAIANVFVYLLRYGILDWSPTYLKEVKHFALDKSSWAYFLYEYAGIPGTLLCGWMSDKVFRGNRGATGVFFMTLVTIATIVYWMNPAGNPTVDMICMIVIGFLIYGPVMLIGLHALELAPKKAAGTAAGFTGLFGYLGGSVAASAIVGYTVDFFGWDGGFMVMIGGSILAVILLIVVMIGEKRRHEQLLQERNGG
Sequence of UniProt P06959 (P06959 whole entry): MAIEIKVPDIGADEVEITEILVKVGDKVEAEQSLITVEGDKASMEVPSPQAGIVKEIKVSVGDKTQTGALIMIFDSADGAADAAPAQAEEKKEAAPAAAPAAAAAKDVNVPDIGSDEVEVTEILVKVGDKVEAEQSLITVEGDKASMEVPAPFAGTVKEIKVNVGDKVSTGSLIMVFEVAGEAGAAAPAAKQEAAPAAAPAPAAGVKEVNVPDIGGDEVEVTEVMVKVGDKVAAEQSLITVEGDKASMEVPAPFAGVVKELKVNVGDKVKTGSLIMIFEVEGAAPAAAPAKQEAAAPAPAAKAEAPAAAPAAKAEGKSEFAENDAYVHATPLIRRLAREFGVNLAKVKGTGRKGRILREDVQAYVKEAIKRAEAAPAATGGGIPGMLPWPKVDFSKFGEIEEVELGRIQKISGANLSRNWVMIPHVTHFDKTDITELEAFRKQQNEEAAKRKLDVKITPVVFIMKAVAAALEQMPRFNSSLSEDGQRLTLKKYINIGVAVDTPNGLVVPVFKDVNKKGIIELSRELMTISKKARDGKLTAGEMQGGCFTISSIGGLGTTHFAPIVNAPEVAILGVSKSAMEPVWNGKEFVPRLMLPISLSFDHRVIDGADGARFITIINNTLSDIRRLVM
Sequence of UniProt P76193 (P76193 whole entry): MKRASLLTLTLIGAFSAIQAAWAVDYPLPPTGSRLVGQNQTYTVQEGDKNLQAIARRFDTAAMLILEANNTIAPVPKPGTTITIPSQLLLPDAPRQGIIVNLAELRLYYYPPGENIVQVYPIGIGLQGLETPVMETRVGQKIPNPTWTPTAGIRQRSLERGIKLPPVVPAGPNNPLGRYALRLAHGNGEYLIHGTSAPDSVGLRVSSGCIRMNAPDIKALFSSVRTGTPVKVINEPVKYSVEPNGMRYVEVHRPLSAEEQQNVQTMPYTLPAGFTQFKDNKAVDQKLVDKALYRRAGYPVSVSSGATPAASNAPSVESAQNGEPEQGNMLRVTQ
Sequence of UniProt P39399 (P39399 whole entry): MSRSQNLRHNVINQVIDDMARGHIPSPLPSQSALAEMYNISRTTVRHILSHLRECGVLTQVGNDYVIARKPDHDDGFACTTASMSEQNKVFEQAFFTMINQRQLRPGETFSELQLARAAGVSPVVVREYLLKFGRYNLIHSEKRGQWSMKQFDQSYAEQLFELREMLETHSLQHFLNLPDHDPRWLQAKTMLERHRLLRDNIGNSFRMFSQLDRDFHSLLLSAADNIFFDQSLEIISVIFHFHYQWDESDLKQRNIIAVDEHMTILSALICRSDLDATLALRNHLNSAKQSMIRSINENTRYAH
Sequence of UniProt P06989 (P06989 whole entry): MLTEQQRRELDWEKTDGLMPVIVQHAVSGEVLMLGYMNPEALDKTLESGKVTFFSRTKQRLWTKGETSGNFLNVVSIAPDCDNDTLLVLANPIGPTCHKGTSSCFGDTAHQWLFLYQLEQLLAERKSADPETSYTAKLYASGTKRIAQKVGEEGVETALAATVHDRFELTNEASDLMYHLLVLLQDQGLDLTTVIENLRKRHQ

Target | log2 fold change
UniProt P06720 (peptide sequence: CVEQLANWHKELEEYKK, peptide start residue: 299) | -1.1
UniProt P77364 (peptide sequence: IDSQTAGGKAPLGVASVAK, peptide start residue: 295) | -0.814
UniProt P08839 (peptide sequence: TSHTSIMAR, peptide start residue: 187) | 0.443
UniProt P25894 (peptide sequence: QRGISPAGLATSFEK, peptide start residue: 202) | 0.934
UniProt P04425 (peptide sequence: GTLIVNKPQSLR, peptide start residue: 109) | -1.9
UniProt P37765 (peptide sequence: EIESIIEAGRVSVDGK, peptide start residue: 19) | 0.997
UniProt P36879 (peptide sequence: TYPGGVQALR, peptide start residue: 13) | -3.15
UniProt P37691 (peptide sequence: MTSNLFGMQK, peptide start residue: 128) | 0.503
UniProt P13857 (peptide sequence: TVQGNVMLHQR, peptide start residue: 54) | -0.406
UniProt P08194 (peptide sequence: AEQELTAK, peptide start residue: 235) | -0.739
UniProt P08400 (peptide sequence: FSFVIPER, peptide start residue: 417) | 2.08
UniProt P76193 (peptide sequence: TGTPVKVINEPVKYSVEPNGMR, peptide start residue: 226) | -0.912
UniProt P08401 (peptide sequence: NVQEGGVLASLR, peptide start residue: 457) | 0.651
UniProt P78067 (peptide sequence: WGHAGSDSTHMEDFHNPDGTMR, peptide start residue: 340) | -0.858
UniProt P76177 (peptide sequence: KRIVQSPDVIPADSEAGR, peptide start residue: 179) | 2.16
UniProt P22106 (peptide sequence: QALEDSVK, peptide start residue: 214) | -0.816

Target | log2 fold change
UniProt P77544 (peptide sequence: QIQAWLR, peptide start residue: 104) | 0.878
UniProt P32125 (peptide sequence: AGAAQTIVASQQR, peptide start residue: 63) | -0.686
UniProt P06989 (peptide sequence: KSADPETSYTAK, peptide start residue: 126) | -0.912
UniProt P06959 (peptide sequence: VDFSKFGEIEEVELGR, peptide start residue: 392) | 0.812
UniProt P07604 (peptide sequence: YAWPGNVR, peptide start residue: 410) | -1.06
UniProt P39399 (peptide sequence: AAGVSPVVVR, peptide start residue: 118) | 0.3
UniProt P0A9L8 (peptide sequence: FAAQAVMGSAK, peptide start residue: 203) | -0.702
UniProt P76268 (peptide sequence: ALQNVDLIR, peptide start residue: 83) | 0.371
UniProt P39829 (peptide sequence: SANPSPGNKK, peptide start residue: 364) | -0.412
UniProt P31475 (peptide sequence: AHLNTLMAEMAALKENFRR, peptide start residue: 132) | 0.66
UniProt P0AAT4 (peptide sequence: AHLLKPYLTSR, peptide start residue: 288) | 0.38
UniProt P76543 (peptide sequence: NSQLGWCR, peptide start residue: 147) | -0.802
UniProt P77608 (peptide sequence: AAEQGEAIAPLR, peptide start residue: 16) | 0.736
UniProt P37025 (peptide sequence: VVWLGMR, peptide start residue: 87) | -0.685
UniProt P00887 (peptide sequence: YPVTPGVATHVTDSRR, peptide start residue: 25) | -0.488

From the supplement of paper PMC12819154, “High-throughput peptide-centric local stability assay extends protein–ligand identification to membrane proteins, tissues and bacteria” (Nature Structural & Molecular Biology, 2025)
